An excerpt weighted towards active compounds, which were near 1.1% of everything screened.
HTR5A ag: counter-screen for OPRM1-OPRD1 agonists: human HTR5A agonism; AID 504692; 0.61% of 340,000 active; activation, % at 9.3 µM; P47898; HTR5A agonist assay, luminescence, cell-based; in the data active means activation mostly above about 9.5%, no sharp cut-off; inactive means mostly below about 7.6%;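 further: 0% = cells with vehicle only and 100% = reference agonist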
MOR-DOR ag: OPRM1-OPRD1 heterodimerization agonism. AID 504326. 0.3% of 340,000 active. cells, luminescence. activation, % at 9.3 µM;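 further: 0% = vehicle-treated cells and 100% = reference agonist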
Target sequence (P35372 whole entry, looked up): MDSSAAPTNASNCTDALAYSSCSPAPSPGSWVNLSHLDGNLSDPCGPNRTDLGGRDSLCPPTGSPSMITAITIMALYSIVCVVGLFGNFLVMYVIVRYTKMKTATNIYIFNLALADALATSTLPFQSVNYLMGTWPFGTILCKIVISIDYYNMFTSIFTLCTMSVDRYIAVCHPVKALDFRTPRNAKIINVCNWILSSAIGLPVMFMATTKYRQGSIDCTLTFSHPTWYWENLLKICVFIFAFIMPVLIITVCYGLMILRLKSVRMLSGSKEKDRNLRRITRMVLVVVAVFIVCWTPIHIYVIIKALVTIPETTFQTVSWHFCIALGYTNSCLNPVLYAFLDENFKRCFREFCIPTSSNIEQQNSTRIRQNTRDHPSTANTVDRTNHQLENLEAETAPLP
Target sequence (P41143 whole entry, looked up): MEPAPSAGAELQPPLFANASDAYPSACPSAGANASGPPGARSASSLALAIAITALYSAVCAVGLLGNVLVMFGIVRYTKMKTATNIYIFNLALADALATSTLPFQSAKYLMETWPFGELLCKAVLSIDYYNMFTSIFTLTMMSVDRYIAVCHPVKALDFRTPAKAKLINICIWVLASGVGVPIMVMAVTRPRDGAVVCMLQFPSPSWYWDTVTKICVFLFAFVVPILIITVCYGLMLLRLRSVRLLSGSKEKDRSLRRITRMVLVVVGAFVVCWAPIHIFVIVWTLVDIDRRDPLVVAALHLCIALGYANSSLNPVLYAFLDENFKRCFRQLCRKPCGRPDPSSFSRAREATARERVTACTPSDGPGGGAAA
MOR-DOR inv ag: inverse agonist of human OPRM1-OPRD1 heterodimerization. P35372+P41143. cell-based MOR-DOR heterodimer luminescence, inverse agonism. inhibition, % at 9.3 µM. 0.21% of 340,000 active; in the data active means inhibition above about 22%, passing the limit was not always enough;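 further: 0% = cells with DMSO and 100% = wells without cells with DMSO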
HTR5A inv ctr: HTR5A inverse agonism, opioid heterodimer counter-screen | P47898 | HTR5A cell line, luminescence | inhibition, % at 9.3 µM | 0.083% of 340,000 active | AID 504634; in the data active means inhibition mostly above about 23%, no sharp cut-off; inactive means mostly below about 18%;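 further: 0% = cells with DMSO and 100% = no-cell wells with DMSO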
OPRM1-D1 ag cf: confirmation of human OPRM1-OPRD1 heterodimerization agonists; shares compounds with MOR-DOR ag; cells, MOR-DOR heterodimerization, luminescence complementation; 45% of 830 active; activation, % at 9.3 µM;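 further: 0% = vehicle-treated cells and 100% = reference agonist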
HTR5A ag ctr2: HTR5A agonism, opioid heterodimer counter-screen; activation, % at 9.3 µM; 8% of 830 active; HTR5A agonist counterscreen, cell luminescence; shares compounds with MOR-DOR ag; in the data active means activation above about 17%;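 further: 0% = vehicle-treated cells and 100% = reference agonist response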
An asterisk follows results filed as active. Unless noted, no stated cut-off is given here; in the data, active means activation above about 18%; inactive means the rest.

Results for CN1CC[C@]23c4c5ccc(OC6OC(C(=O)O)[C@@H](O)C(O)[C@H]6O)c4OC2C(O)C=CC3[C@H]1C5 (stereo partly drawn) ?
HTR5A ag: 4.2; MOR-DOR ag: 8.4; MOR-DOR inv ag: -33.6; HTR5A inv ctr: -9.8

How did CCOc1cc(/C=C2/C(=O)NC(=O)N(c3ccc(CC)cc3)C2=O)ccc1OC(=O)c1cccs1 do in these assays?
HTR5A ag: 2.2; MOR-DOR ag: -0.5; MOR-DOR inv ag: 2.7; HTR5A inv ctr: 5.7

Results for CC1OC(OC2C=C3CCC4C(CCC5(C)C(c6ccc(=O)oc6)CCC45O)C3(C)CC2)C(O)C(OC2OC(CO)C(O)C(O)C2O)C1O (stereo not drawn) ?
HTR5A ag: 25.7*; MOR-DOR ag: 91.5*; MOR-DOR inv ag: -400.9; HTR5A inv ctr: -98.6; OPRM1-D1 ag cf: 1.9; HTR5A ag ctr2: -0.4

How did COC(=O)C1=C(c2cccc(C#N)c2)C[C@@H]2CC[C@H]1N2C(=O)NCc1ccco1 do in these assays?
HTR5A ag: 4.7; MOR-DOR ag: -1.4; MOR-DOR inv ag: 8.1; HTR5A inv ctr: -13.6

What do the screens show for `CC(=O)OC1CC(OC2C(O)CC(OC3C(O)CC(OC4CCC5(C)C(CCC6C5CCC5(C)C(C7=CC(=O)OC7)C(O)CC65O)C4)OC3C)OC2C)OC(C)C1OC1OC(CO)C(O)C(O)C1O` (stereo not drawn)?
HTR5A ag: 19.1*; MOR-DOR ag: 71.8*; MOR-DOR inv ag: -369.5; HTR5A inv ctr: -74.6; OPRM1-D1 ag cf: 37.9*; HTR5A ag ctr2: 28.0*

Results for O=C1/C(=C/c2ccccc2)C[C@@]2(O)[C@H]3Cc4ccc(O)c5c4[C@@]2(CCN3CC2CC2)C1O5 (stereo partly drawn) ?
HTR5A ag: -1.1; MOR-DOR ag: -3.2; MOR-DOR inv ag: 13.0; HTR5A inv ctr: 2.6

How did COc1ccc(C(CNC(=O)CCc2ccsc2)N(C)C)cc1 (stereo not drawn) do in these assays?
HTR5A ag: 2.0; MOR-DOR ag: 404.6*; MOR-DOR inv ag: inactive; HTR5A inv ctr: 12.8; OPRM1-D1 ag cf: 55.0*; HTR5A ag ctr2: -3.3

Results for COC12CCC3(CC1C(C)(O)C(C)(C)C)[C@H]1Cc4ccc(O)c5c4[C@@]3(CCN1CC1CC1)C2O5 (stereo partly drawn) ?
HTR5A ag: 4.4; HTR5A inv ctr: -10.1; HTR5A ag ctr2: 52.9*

Results for COC1=CC2C3Cc4ccc(OC)c(O)c4C2(CCN3C)CC1=O (stereo not drawn) ?
HTR5A ag: 8.2; MOR-DOR ag: -0.7; MOR-DOR inv ag: 3.1; HTR5A inv ctr: -20.2

Results for C[C@H]1CCCC(=O)CCC/C=C/c2cc(O)cc(O)c2C(=O)O1 ?
HTR5A ag: -4.4; MOR-DOR ag: 2.9; MOR-DOR inv ag: -15.8; HTR5A inv ctr: -23.9

Results for CN1CC[C@]23c4c5ccc(O)c4OC2[C@H](O)C=CC3[C@H]1C5 (stereo partly drawn) ?
HTR5A ag: 0.2; HTR5A inv ctr: -0.5; HTR5A ag ctr2: 4.6

How did COC(=O)C1=CO[C@@H](C)[C@@H]2CN(CCc3c[nH]c4ccccc34)CC[C@H]12 do in these assays?
HTR5A ag: -8.1; MOR-DOR ag: 91.6*; MOR-DOR inv ag: inactive; HTR5A inv ctr: -12.6; OPRM1-D1 ag cf: 122.8*; HTR5A ag ctr2: 1.0

How did CN(C)C1(CNC(=O)Cc2ccccc2F)CCCCC1 do in these assays?
HTR5A ag: -0.9; MOR-DOR ag: 1.6; MOR-DOR inv ag: -7.0; HTR5A inv ctr: 3.2

What do the screens show for `CN(C(=O)Cc1ccc(Cl)c(Cl)c1)C(CN1CCCC1)c1cccc(OCC(=O)O)c1` (stereo not drawn)?
HTR5A ag: 1.2; MOR-DOR ag: 57.0*; MOR-DOR inv ag: -308.2; HTR5A inv ctr: -4.5; OPRM1-D1 ag cf: 36.9*; HTR5A ag ctr2: -1.1

How did Cc1cc(C)c(C(=O)N2CCC3(CC2)OCCO3)c(C)c1 do in these assays?
HTR5A ag: -2.5; MOR-DOR ag: -0.7; MOR-DOR inv ag: 3.8; HTR5A inv ctr: 6.9

How did COC(=O)C1=COC(C)C2CN3CCC4(C(=O)Nc5ccccc54)C3CC12 (stereo not drawn) do in these assays?
HTR5A ag: 1.4; MOR-DOR ag: -0.8; MOR-DOR inv ag: 3.8; HTR5A inv ctr: 21.2

Results for O[C@@H]1CCCC[C@H]1N1CCC(c2ccccc2)CC1 ?
HTR5A ag: 5.6; MOR-DOR ag: -0.6; MOR-DOR inv ag: 3.4; HTR5A inv ctr: -20.0

How did C[C@@H]1O[C@@H](O[C@H]2C[C@@H](O)[C@]3(CO)[C@H]4[C@H](O)C[C@]5(C)[C@@H](C6=CC(=O)OC6)CC[C@]5(O)[C@@H]4CC[C@]3(O)C2)[C@H](O)[C@H](O)[C@H]1O do in these assays?
HTR5A ag: 30.1*; MOR-DOR ag: 69.8*; MOR-DOR inv ag: -386.4; HTR5A inv ctr: -32.8; OPRM1-D1 ag cf: 79.4*; HTR5A ag ctr2: 6.0

How did CCC(=O)OC(Cc1ccccc1)(c1ccccc1)[C@H](C)CN(C)C (stereo partly drawn) do in these assays?
HTR5A ag: 9.4; MOR-DOR ag: 81.0*; MOR-DOR inv ag: -325.7; HTR5A inv ctr: -21.7; OPRM1-D1 ag cf: 79.6*; HTR5A ag ctr2: -5.0

Results for O=C(O)[C@H]1NC[C@H]2C[C@H]21 ?
HTR5A ag: 0.1; MOR-DOR ag: -1.8; MOR-DOR inv ag: 9.0; HTR5A inv ctr: -0.3

What do the screens show for `CCOC(=O)C1(CCOc2ccccc2)CCN(Cc2ccc(C)s2)CC1`?
HTR5A ag: -1.5; MOR-DOR ag: 32.8*; MOR-DOR inv ag: -171.2; HTR5A inv ctr: 3.6; OPRM1-D1 ag cf: 38.5*; HTR5A ag ctr2: 3.4

How did CC1[C@H]2Cc3ccc(O)cc3[C@]1(C)CCN2CCc1ccccc1 (stereo partly drawn) do in these assays?
HTR5A ag: -8.2; MOR-DOR ag: 338.9*; MOR-DOR inv ag: inactive; HTR5A inv ctr: 18.9; OPRM1-D1 ag cf: 315.0*; HTR5A ag ctr2: 0.3

What do the screens show for `CCC(=O)OC1(Cc2ccc(CC)cc2)CC(C)N(C)CC1C` (stereo not drawn)?
HTR5A ag: 1.0; MOR-DOR ag: 20.2*; MOR-DOR inv ag: -105.8; HTR5A inv ctr: -44.2; OPRM1-D1 ag cf: 1.7; HTR5A ag ctr2: 1.3

What do the screens show for `C[C@@H]1O[C@@H](O[C@@H]2C=C3CCC4C(CC[C@]5(C)[C@@H](c6ccc(=O)oc6)CC[C@]45O)[C@@]3(C)CC2)[C@H](O)[C@H](O)[C@H]1O` (stereo partly drawn)?
HTR5A ag: 29.8*; MOR-DOR ag: 70.6*; MOR-DOR inv ag: -381.5; HTR5A inv ctr: -106.5; OPRM1-D1 ag cf: 33.8*; HTR5A ag ctr2: 27.2*

How did COC(=O)c1ccc(NC(=O)NC(=O)Oc2ccccc2)cc1 do in these assays?
HTR5A ag: -2.9; MOR-DOR ag: -2.2; MOR-DOR inv ag: 11.5; HTR5A inv ctr: 10.5

Results for Cc1cccc(OCC(=O)N2CCN(Cc3ccc4c(c3)OCO4)CC2)c1 ?
HTR5A ag: 0.7; MOR-DOR ag: -3.3; MOR-DOR inv ag: 16.6; HTR5A inv ctr: -1.8

Results for COc1ccc(CNCCc2c[nH]c3ccccc23)c(OC)c1C ?
HTR5A ag: 6.6; MOR-DOR ag: 21.3*; MOR-DOR inv ag: -95.3; HTR5A inv ctr: -24.6; OPRM1-D1 ag cf: 48.2*; HTR5A ag ctr2: 15.1

What do the screens show for `CC(=O)O[C@@H]1CC[C@]2(C)C3CC[C@@]4(C)C(C[C@@H](O)[C@@H]4O)C3[C@@H](OC(C)=O)C[C@H]2C1` (stereo partly drawn)?
HTR5A ag: 0.7; MOR-DOR ag: -2.0; MOR-DOR inv ag: 10.2; HTR5A inv ctr: -2.6
